# The whole screen tested about 13,000 compounds, of which about 3,200 (25%) showed an effect of 50% or more. Some of the results follow.
# Tested on: P. falciparum stage V gametocytes
# Parameters: BacTiter-Glo ATP luminescence viability of purified stage V gametocytes in 384-well plates, per cent inhibition versus DMSO
# Details: 48 h, 5 µM; inhibitor
row,SMILES,% Inhibition
1,CCn1cnc2c(Nc3cccc([N+](=O)[O-])c3)nc(N3CCC(N4CCCCC4)CC3)nc21 [TCMDC-124437],69.16%
2,CN(C)CCCOc1cccc(NC(=O)Nc2ccc(-c3ccccc3)cc2)c1 [TCMDC-139539],-65.39%
3,c1cn(CCCNc2ncc(-c3ccsc3)c(-c3nccs3)n2)cn1 [TCMDC-125364],29.61%
4,CCCNC(=O)C1CCN(C(c2ccc(Cl)cc2)c2ccc(Cl)cc2)CC1 [TCMDC-135518],16.22%
5,C[C@@H](CC1CCCCC1)OC(=O)N(C)[C@H]1CCN(C#N)C1 [TCMDC-138501],35.73%
6,CN1CCN(C(=O)CN2CCC3(CCC2=O)NC(=O)c2ccccc2O3)CC1 (stereo not drawn) [TCMDC-125378],-32.42%
7,Cc1ccc(Nc2nccc(Nc3ccc4c(C)[nH]nc4c3)n2)cc1F [TCMDC-138542],-63.2%
8,COc1ccc2nc(C)cc(NN=Cc3ccc([N+](=O)[O-])o3)c2c1 [TCMDC-142036],11.78%
9,COCCN1CCC(CNCC(C)(C)c2nc(-c3ccc(Cl)c(O)c3)c(-c3ccncc3)[nH]2)CC1 [TCMDC-140898],-79.12%
10,CCN1CCN(c2cc(C)c3cc(NC(=O)c4ccc(C(C)(C)C)cc4)ccc3n2)CC1 [TCMDC-125579],-38.88%
11,COc1cccc(C2CCN(CCN3CCC(NC(=O)c4ccc(-c5ccc(C(F)(F)F)cc5)cc4)CC3)CC2)c1 [TCMDC-138819],18.98%
12,Cc1ccc(C2CC(c3cccs3)=NN2C(=O)c2ccc(Br)o2)cc1 (stereo not drawn) [TCMDC-125610],12.81%
13,CN1CCCN(Cc2ccc(-c3cccc(NC(=O)c4ccc(F)cc4)c3)cc2)CC1 [TCMDC-132634],12.81%
14,O=C(Nc1cccc(-c2cccc(-c3nc4ccccc4[nH]3)c2)c1)c1csnn1 [TCMDC-136898],1.573%
15,Cc1cccc(N2C(N)=NC(N)=NC2(C)C)c1C [TCMDC-137926],11.29%
16,CC(C)CNCc1cccc(-c2ccc(CN(C(=O)NC3CCCCC3)C3CCN(Cc4ccccc4)CC3)cc2)c1 [TCMDC-140634],102.1%
17,Oc1ccc(CCNc2nc(NCCCOc3ccccc3-c3ccncc3)nc(N3CCNCC3)n2)cc1 [TCMDC-134138],16.05%
18,O=[N+]([O-])c1ccc(Oc2ccccc2CNCC2CCN(CC3CCCCC3)CC2)cc1 [TCMDC-141414],46.86%
19,COc1cc2cc(Cc3cnc(N)nc3N)ccc2c(OC)c1OC [TCMDC-138023],-6.286%
20,COc1ccc(Nc2ncc3c(-c4cccc(NC(=O)Cc5ccncc5)c4)c[nH]c3n2)cc1OC [TCMDC-135286],-39.63%
21,CN1CCN(c2ccnc3ccc(NC(=O)Nc4cccc(C#N)c4)cc23)CC1 [TCMDC-139323],13.5%
22,COc1cc(NC(=O)C(c2ccc(Cl)cc2)C(C)C)cc(OC)c1OC (stereo not drawn) [TCMDC-125118],82.24%
23,CC(Cc1ccc(COc2ccc(CC(CO)NCCc3cccc(Cl)c3)cc2)cc1)NCCc1cccc(Cl)c1 (stereo not drawn) [TCMDC-139844],116.5%

row,SMILES,% Inhibition
1,Cc1ccc(NC(=O)c2cc(S(=O)(=O)NC(C)(C)C)ccc2C)nc1 [TCMDC-125009],54.13%
2,CC(Cc1ccc(OCCOc2ccccc2)cc1)NCC(O)c1cccc(C(F)(F)F)c1 (stereo not drawn) [TCMDC-131510],16.36%
3,Cn1cnc(CCNC(=O)c2ccc(-c3ccc(-c4nc5cc(F)ccc5[nH]4)cc3)cc2)c1 [TCMDC-132491],5.885%
4,FC(F)(F)c1cccc2c(NN=Cc3ccccc3)ccnc12 [TCMDC-142025],48.45%
5,N=C(N)c1ccc(-c2cc(-c3cccc(C(=N)N)c3)on2)cc1 [TCMDC-137264],7.482%
6,CC(Cc1ccc(NC(=O)c2ccc(CNCCc3ccccc3)cc2)cc1)NCCc1cccc(Cl)c1 (stereo not drawn) [TCMDC-139867],108.4%
7,Cc1ncc([N+](=O)[O-])n1CCOC(=O)NC(Nc1ccc(Br)cc1)C(Cl)(Cl)Cl (stereo not drawn) [TCMDC-124219],76.02%
8,CCCCOC(=O)c1ccc(NC(=O)Nc2ccc(Cn3ncc(N4CCCNCC4)c(Cl)c3=O)cc2)cc1 [TCMDC-133323],-2.086%
9,O=C(Nc1ccncc1)Nc1ccc2c(c1)CCN(C1CCC1)CC2 [TCMDC-135949],33.65%
10,Cc1cc(N)c2cc(NC(=O)c3cc(C(F)(F)F)cc(C(F)(F)F)c3)ccc2n1 [TCMDC-139377],129.8%
11,Cc1cccc2nc(-c3ccc(-c4ccc(C(=O)NCCN5CCCC5)cc4)s3)[nH]c12 [TCMDC-132316],46.47%
12,Cc1ccc(S(=O)(=O)n2nccc2-c2c(-c3ccc(Cl)cc3)noc2C)cc1 [TCMDC-124500],65.37%
13,COc1ccc2nc(-c3ccccc3)cc(NN=Cc3ccc([N+](=O)[O-])o3)c2c1 [TCMDC-142040],-17.37%
14,CC(C)(C)c1ccc(CN2CCC(CNC(=O)c3cc(-c4ccccc4C(F)(F)F)cs3)C2)cc1 (stereo not drawn) [TCMDC-134441],105.6%
15,O=C(Nc1cccc(CN2CCCN(Cc3ccccc3)CC2)c1)c1cc2ccccc2s1 [TCMDC-141864],-29.46%
16,c1ccc(CN2CCC(NCc3ccccc3-c3ccc(CNCc4ccc5c(c4)OCO5)cc3)CC2)cc1 [TCMDC-140475],90.32%
17,CSc1nc2nc(C)c(Cc3cccc(F)c3)c(C)n2n1 [TCMDC-123765],1.864%
18,CN(C)CCOc1cc(O)c2c(c1)OC(C)(C)C=C2c1cccs1 [TCMDC-131331],-14.82%
19,Cc1cc2nc(-c3ccc(C(=O)NC4CCN(Cc5ccccc5)CC4)s3)[nH]c2cc1C [TCMDC-140513],1.433%
20,O=c1ccc2ccc(F)cc2n1CCN1CCC(NCc2ccc(-c3ccccn3)s2)CC1 [TCMDC-135133],2.874%
21,COc1cc(SC)ccc1C(=O)N1CC(C)CC(C)C1 (stereo not drawn) [TCMDC-123656],27.35%
22,Cc1cc(N2CCCC2)nc(Nc2ccc(NC(=O)C(C)(C)C)cc2)n1 [TCMDC-124716],77.07%
23,c1ccc(-c2cc(NCc3cccc4ccccc34)c3[nH]ncc3n2)cc1 [TCMDC-139455],76.18%

row,SMILES,% Inhibition
1,O=C(O)c1ccc2c(c1)N(C(=O)CNCc1ccc(F)cc1)CC(=O)N2CCCc1ccccc1 [TCMDC-140379],-9.998%
2,COc1ccc(-c2nc(NC(=O)COc3ccc(C(C)=O)cc3)sc2C)cc1 [TCMDC-125108],2.358%
3,Cc1cc([N+](=O)[O-])ccc1NC(=O)Nc1cccc(C(F)(F)F)c1 [TCMDC-124561],-49.1%
4,CCc1cccc(-n2c(=O)c3cccnc3n2CC(=O)NCc2ccccc2Cl)c1 [TCMDC-125159],19.11%
5,CCC(=C(CC)c1ccc(O)c(CNC2CCCCC2)c1)c1ccc(O)c(CNC2CCCCC2)c1 [TCMDC-137481],84.66%
6,COc1ccc2nccc([C@@H](O)CN3CCC(NC(=O)C(c4ccsc4)N4CCN(c5ccccc5)CC4)CC3)c2c1 (stereo partly drawn) [TCMDC-140985],-15.82%
7,Cc1cc(C(F)(F)F)n2nc(C3CCN(Cc4cc(C)c(O)c(C)c4)C3)cc2n1 (stereo not drawn) [TCMDC-124827],92.15%
8,Cc1nn(C)cc1C(C)Nc1nncc(-c2ccc(C(F)(F)F)cc2)n1 (stereo not drawn) [TCMDC-124694],-19.2%
9,Cc1cc(-c2cccc(CNCc3ccccc3)c2)ccc1S(=O)(=O)NCCN1CCCC1 [TCMDC-132382],4%
10,N=C(N)c1ccc(Nc2nc(Nc3ccc(-c4ccccc4)cc3)ncc2[N+](=O)[O-])cc1 [TCMDC-136145],99.81%
11,O=C(NC1CCN(CC2(c3ccc(Cl)cc3)CCCCC2)CC1)c1ccn[nH]1 [TCMDC-124828],65.33%
12,O=c1cc(NCCCNCc2cc(C(F)(F)F)ccc2F)[nH]c2ccccc12 [TCMDC-139423],-83.26%
13,CN(C)S(=O)(=O)c1cc(-c2ccc3nccc(-c4cccc(S(N)(=O)=O)c4)c3c2)cnc1N [TCMDC-134230],96.42%
14,Cc1[nH]c(C)c(-c2ccc(Oc3ccc(C(F)(F)F)cc3)cc2)c(=O)c1Br [TCMDC-137406],68.39%
15,O=C(NCC1CCC(C(=O)NCCN2CCCCC2)CC1)c1ccc(O)c(-c2ccc(Cl)c(Cl)c2)c1 (stereo not drawn) [TCMDC-140889],5.118%
16,OCc1ccc(-c2cncc(Nc3ccc(F)c(Cl)c3)c2)cc1 [TCMDC-136671],-20.21%
17,CC(C)N1CCN(CCCNc2c3ccccc3nc3ccccc23)CC1 [TCMDC-137547],96.57%
18,CCOC(=O)c1ccc(OCCCCCCOc2ccc(Br)cc2)cc1 [TCMDC-131409],4.056%
19,CC(CCc1ccccc1)NCC(O)c1ccc2c(c1)S(=O)(=O)c1ccccc1N2 (stereo not drawn) [TCMDC-131254],-29.84%
20,c1ccc(CCNc2ncnc3c2[nH]c2ccccc23)cc1 [TCMDC-124578],-4.873%
21,Cc1[nH]c2ccccc2c1C1=CCN(CCCCCC23CCCc4cccc(c42)NC3=O)CC1 (stereo not drawn) [TCMDC-140463],-65.61%
22,CN(C)C(=O)CN1CCN(c2ncnc(N3CCc4c([nH]c5ccccc45)[C@@H]3c3ccc4c(c3)CCO4)n2)CC1 [TCMDC-138571],5.552%
23,CCOC(=O)c1ccc(NC(=O)N[C@@H](Cc2ccc(O)cc2)C(=O)NC2CCN(Cc3ccc4c(c3)OCO4)CC2)cc1 [TCMDC-135257],-19.76%

# Reference: article PMC4552634, “A New Set of Chemical Starting Points with Plasmodium falciparum Transmission-Blocking Potential for Antimalarial Drug Discovery” (PLoS ONE, 2015)
